# Assay results: publication PMC12136788
# Residue numbers refer to the chain shown, from its start. The full ranking holds about 5,800 sequences; the median of “enrichment r” is about 0.54, and the highest 2% start at about 16. The list comes from a sample in which the highest values are over-represented; it also holds similar and randomly drawn sequences.
# B1: chr1:162785649:162785750:+|3pUTR|ENSG00000162733|unk|FALSE|unique (ssRNA)
# RNA: GGGAGUUCUACAGUCCGACGAUCUGAAUGUUGUUUUUUUGAAUGAACAUAAGAUAGAAACAAAAACUUCUCAUCCAGUUAACUAGAGUGAAUGUAGGGAGAAUUGUUUUGCUUGUAACAUGGAGAGUUUAUUUUCAAGUGAGGCAACAGAGGAUUGAGCAUCA
# B2: chr15:77046258:77046342:-|3pUTR|ENSG00000140391|msi1_unk|FALSE|overlapping (ssRNA)
# RNA: GGGAGUUCUACAGUCCGACGAUCAAAAAUAUUUACUGUAGUCCAAUAAGAUAGCAGCUGUACAAAAUGACUAAAAUAGAUUGUAGGAUCAUAUGGCGUAUAUCUUGGUUCAUCUUCAAAAUCAGAGACUGAGCUUUGAAACUACAACAGAGGAUUGAGCAUCA
# B3: chr2:128192346:128192447:+|3pUTR|ENSG00000136731|msi1|FALSE|unique (ssRNA)
# RNA: GGGAGUUCUACAGUCCGACGAUCAGAAAAUGAUGUUACCACUAAAAUAUUUUCUCCAAGAAGGCAUACUGUAACAGAAAAGAUAGGUAAGAUAUUUUUUUCCCAAGAAGUAAGAAUUGAUUGUGCUGAAUGUUCAAACUCUGGCAACAGAGGAUUGAGCAUCA
# B4: chr16:3727831:3727932:-|CDS|ENSG00000005339|unk|FALSE|bound_elsewhere (ssRNA)
# RNA: GGGAGUUCUACAGUCCGACGAUCCGUCUCACCCCAGACUGGUUCCCCCCACCCCGGACUCGCAGUCACCAUGGCCAGCUCCAUAGAUCAGGGACACUUGGGGAACCCCGAACAGAGUGCAAUGCUCCCCCAGCUGAACACCCCCAACAGAGGAUUGAGCAUCA
# B5: chr16:30193532:30193793:-|CDS|ENSG00000169627|control|control|control (ssRNA)
# RNA: GGGAGUUCUACAGUCCGACGAUCGCCUUAGUAAGGGCGGAAGUGAGUUUUCCAGCGGAAGUGGCUCCUGUAAGGCAGCAAGGUAGCGUGGCCGGCGCCCGAGCUGGGGUUGUGUCCCUGCUGGGCUGCCGUUCCAGCUGGACUCAACAGAGGAUUGAGCAUCA
# B6: chrX:101412715:101412817:+|CDS|ENSG00000126945|unk|FALSE|unique (ssRNA)
# RNA: GGGAGUUCUACAGUCCGACGAUCGGGUAUGGAGGCUAUGAUGACUAUGGUGGCUAUAAUGAUGGAUAUGGCUUUGGGUCUGAUAGAUUUGGAAGAGACCUCAAUUACUGUUUUUCAGGAAUGUCUGAUCAUAGAUACGGAGAUCAACAGAGGAUUGAGCAUCA
# B7: chr11:28036422:28036524:-|CDS|ENSG00000121621|unk|FALSE|unique (ssRNA)
# RNA: GGGAGUUCUACAGUCCGACGAUCCAGCUCAAUGAUUCUCUUAGCAAAGAACUUCAGCCUAUUGUAUAUACACCAGAAGACUGUAGAAAAGCUUUUCAAAAUCCGUCUACAGUAACCUUAAUGAAACCAUCAUCAUUUACUACACAACAGAGGAUUGAGCAUCA
# B8: chr5:132541444:132541810:-|three_prime_utr|ENSG00000113525|control|control|control (ssRNA)
# RNA: GGGAGUUCUACAGUCCGACGAUCAAAUUGAUAUACUUUUUUCUUAUUUAACUUAACAUUCUGUAAAAUGUCUGUUAACUUAAUAGUAUUUAUGAAAUGGUUAAGAAUUUGGUAAAUUAGUAUUUAUUUAAUGUUAUGUUGUGUCAACAGAGGAUUGAGCAUCA
# B9: chr11:74334375:74334476:-|3pUTR|ENSG00000165434|msi1|FALSE|unique (ssRNA)
# RNA: GGGAGUUCUACAGUCCGACGAUCUUUUUGUUUUAUUUUUAAAAUGUGUAAAACAUCUUUUGUUUUAUAUGCUUUUAAGAAUGUAGAUUGUAAUUUAGGAAAUGGCAUAUAUUCUGCAAAGUGGUAUAAUGUUGUAUAUAUGAACAACAGAGGAUUGAGCAUCA
# B10: chr9:83661418:83661519:-|3pUTR|ENSG00000135018|msi1|total|mutant (ssRNA)
# RNA: GGGAGUUCUACAGUCCGACGAUCUACCGUUGGGUGACCAGAUUUUGUCCUGCAUCUGUCCAGUUUAUUUGCUUUUUAAACAUCCGCCUAUGGCCGUAAUUUAUGCCGAAUAAAAGCAUUAAAAAGAAGCAAAUCAUUUGCACUCAACAGAGGAUUGAGCAUCA
# B11: chr9:83661418:83661519:-|3pUTR|ENSG00000135018|msi1|FALSE|unique (ssRNA)
# RNA: B10 RNA with C26U, C27A, C83U, C84A, C93U, C94A, C105U, C106A
# B12: chr6:98868534:98874277:-|three_prime_utr|ENSG00000112234|control|control|control (ssRNA)
# RNA: GGGAGUUCUACAGUCCGACGAUCAUUAAAAUUAAUGUGCUUUGUUGGGGUUUAAUUUUGGGAUUGGUUUUGGGUUUUGUUUUUAGUUGUUUUAAUGGUAAGAAUUAAGACAUUUGUAGAUUUUAAAGAAAAAUAUGAAAUUGUCAACAGAGGAUUGAGCAUCA
# B13: chr8:25429562:25429664:-|3pUTR|ENSG00000104756|unk|FALSE|unique (ssRNA)
# RNA: GGGAGUUCUACAGUCCGACGAUCAGAAAAGCACUCAUUUAAUAGAUGUAGGGAAACUAGAUAUUGCUGCCUUUUGAAUGGGGUAGGGGGGUUUACCUGGUUUUAUGACCAGGCAUAGUAUCUAUUAUAUUUGCUUUUAAAUAGCAACAGAGGAUUGAGCAUCA
# B14: chr20:54218986:54219149:+|CDS|ENSG00000101132|unk|FALSE|unique (ssRNA)
# RNA: GGGAGUUCUACAGUCCGACGAUCAAAUUUGCAAGAAGAAAUUGACGCCUUAGAAUCCAGAGUGGAAUCAAUUCAGCGAGUGUUAGCAGAUUUGAAAGUUCAGUUGUAUGCAAAAUUCGGGAGCAACAUAAACCUUGAAGCUGACAACAGAGGAUUGAGCAUCA
# B15: chr5:136988535:136988636:-|CDS|ENSG00000152377|msi1|total|mutant (ssRNA)
# RNA: GGGAGUUCUACAGUCCGACGAUCGGAAAGCAUCAGGCUUGGUGGCAGCUGAGAUAUGCCUUUUGUUUGGCAGGGUUUGACACCCGCAUCCUGCCCAUCUGCAAGGACUCCCUGGGCUGGAUGUUCAACAAGUUGGACAUGAACCAACAGAGGAUUGAGCAUCA
# Target: MSI1 full-length (mouse, UniProt Q61474 1-362)
# Sequence (Q61474 whole entry): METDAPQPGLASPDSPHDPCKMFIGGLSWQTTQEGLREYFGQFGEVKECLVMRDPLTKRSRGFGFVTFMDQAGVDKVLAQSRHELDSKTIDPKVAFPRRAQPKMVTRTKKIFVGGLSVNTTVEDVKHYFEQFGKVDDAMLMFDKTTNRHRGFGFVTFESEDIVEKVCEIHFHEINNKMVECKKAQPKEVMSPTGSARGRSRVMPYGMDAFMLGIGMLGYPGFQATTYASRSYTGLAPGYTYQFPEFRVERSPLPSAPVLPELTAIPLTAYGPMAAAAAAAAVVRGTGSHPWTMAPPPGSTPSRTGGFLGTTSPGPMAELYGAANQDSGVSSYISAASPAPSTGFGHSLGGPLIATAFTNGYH
# Test: nsRBNS (natural sequence RNA bind-n-seq); RBNS binding buffer (assumed for nsRBNS): 25 mM Tris pH 7.5, 150 mM KCl, 3 mM MgCl2, 0.01% Triton X-100, 500 ug/ml BSA, 20 U/ml SUPERase-In, 4 C; UNK is unkempt and MSI1 is Musashi-1; names of the RNAs are library labels; protein concentration not given here; high values mean tight binding
row,Binder,binding signal
1,B1,2.65 enrichment R
2,B2,9.31 enrichment R
3,B3,0.593 enrichment R
4,B4,0.562 enrichment R
5,B5,0.62 enrichment R
6,B6,0.771 enrichment R
7,B7,0.992 enrichment R
8,B8,2.88 enrichment R
9,B9,3.15 enrichment R
10,B10,0.203 enrichment R
11,B11,26.4 enrichment R
12,B12,21.9 enrichment R
13,B13,2.16 enrichment R
14,B14,0.378 enrichment R
15,B15,0.511 enrichment R
